# According to ChEMBL document CHEMBL1961873, “Compounds: GSK PKIS; Assays: Nanosyn kinase panel” (2012):
# Legend:
# [1] = target: Platelet-derived growth factor receptor beta (Homo sapiens) (UniProt P09619); settings: at 0.1 µM
# [2] = target: Platelet-derived growth factor receptor beta (Homo sapiens) (UniProt P09619); settings: at 1 µM
# [3] = target: Tyrosine-protein kinase FRK (Homo sapiens) (UniProt P42685); settings: at 0.1 µM
# [4] = target: Tyrosine-protein kinase FRK (Homo sapiens) (UniProt P42685); settings: at 1 µM
# [5] = target: Protein-tyrosine kinase 2-beta (Homo sapiens) (UniProt Q14289); settings: at 0.1 µM
# [6] = target: Protein-tyrosine kinase 2-beta (Homo sapiens) (UniProt Q14289); settings: at 1 µM
# [7] = target: Proto-oncogene tyrosine-protein kinase receptor Ret (Homo sapiens) (UniProt P07949); settings: at 0.1 µM
# Proto-oncogene tyrosine-protein kinase receptor Ret (Homo sapiens), sequence (P07949 whole entry): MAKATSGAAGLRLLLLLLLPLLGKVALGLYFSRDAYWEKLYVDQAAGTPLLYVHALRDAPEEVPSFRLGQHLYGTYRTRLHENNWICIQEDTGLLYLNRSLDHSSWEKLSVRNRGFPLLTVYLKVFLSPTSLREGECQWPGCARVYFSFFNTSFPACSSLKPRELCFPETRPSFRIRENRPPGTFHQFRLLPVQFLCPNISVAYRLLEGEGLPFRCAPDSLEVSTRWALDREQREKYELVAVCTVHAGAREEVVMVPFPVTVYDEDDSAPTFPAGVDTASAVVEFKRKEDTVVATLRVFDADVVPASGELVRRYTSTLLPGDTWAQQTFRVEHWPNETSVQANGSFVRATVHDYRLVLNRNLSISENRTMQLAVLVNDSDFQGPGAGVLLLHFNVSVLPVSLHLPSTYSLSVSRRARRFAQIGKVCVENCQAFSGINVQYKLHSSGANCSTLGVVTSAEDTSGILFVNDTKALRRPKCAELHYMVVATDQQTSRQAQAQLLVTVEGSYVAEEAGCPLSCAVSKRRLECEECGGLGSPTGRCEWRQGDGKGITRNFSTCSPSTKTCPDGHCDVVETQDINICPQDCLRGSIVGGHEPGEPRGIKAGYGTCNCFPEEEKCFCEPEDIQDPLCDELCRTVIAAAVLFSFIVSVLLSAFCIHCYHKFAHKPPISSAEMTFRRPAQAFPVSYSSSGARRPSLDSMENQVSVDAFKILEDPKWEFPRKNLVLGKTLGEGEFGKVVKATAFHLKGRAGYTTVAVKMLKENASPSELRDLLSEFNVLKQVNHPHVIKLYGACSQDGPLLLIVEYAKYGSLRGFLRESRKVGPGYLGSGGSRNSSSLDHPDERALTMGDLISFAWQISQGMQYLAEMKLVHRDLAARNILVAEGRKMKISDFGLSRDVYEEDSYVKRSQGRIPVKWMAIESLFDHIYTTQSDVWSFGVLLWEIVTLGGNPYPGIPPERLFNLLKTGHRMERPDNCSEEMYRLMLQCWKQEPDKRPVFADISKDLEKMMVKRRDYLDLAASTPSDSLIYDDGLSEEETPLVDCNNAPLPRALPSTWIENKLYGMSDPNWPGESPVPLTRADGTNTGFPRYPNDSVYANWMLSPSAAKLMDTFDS
# [8] = target: Proto-oncogene tyrosine-protein kinase receptor Ret (Homo sapiens) (UniProt P07949); settings: at 1 µM
# [9] = system: Proto-oncogene tyrosine-protein kinase receptor Ret (Homo sapiens), P07949 [V804L]; settings: at 0.1 µM
# Proto-oncogene tyrosine-protein kinase receptor Ret (Homo sapiens), P07949 [V804L], sequence (P07949 whole entry V804L): as the sequence (P07949 whole entry) above, with V804L counted along it
# [10] = system: Proto-oncogene tyrosine-protein kinase receptor Ret (Homo sapiens), P07949 [V804L]; settings: at 1 µM
# [11] = system: Proto-oncogene tyrosine-protein kinase receptor Ret (Homo sapiens), P07949 [Y791F]; settings: at 0.1 µM
# Proto-oncogene tyrosine-protein kinase receptor Ret (Homo sapiens), P07949 [Y791F], sequence (P07949 whole entry Y791F): as the sequence (P07949 whole entry) above, with Y791F counted along it
# [12] = system: Proto-oncogene tyrosine-protein kinase receptor Ret (Homo sapiens), P07949 [Y791F]; settings: at 1 µM
# [13] = target: Macrophage-stimulating protein receptor (Homo sapiens) (UniProt Q04912); settings: at 0.1 µM
# [14] = target: Macrophage-stimulating protein receptor (Homo sapiens) (UniProt Q04912); settings: at 1 µM
# [15] = target: Proto-oncogene tyrosine-protein kinase ROS (Homo sapiens) (UniProt P08922); settings: at 0.1 µM
# [16] = target: Proto-oncogene tyrosine-protein kinase ROS (Homo sapiens) (UniProt P08922); settings: at 1 µM
# [17] = target: Proto-oncogene tyrosine-protein kinase Src (Homo sapiens) (UniProt P12931); settings: at 0.1 µM
# Proto-oncogene tyrosine-protein kinase Src (Homo sapiens), sequence (P12931 2-536 limits assumed): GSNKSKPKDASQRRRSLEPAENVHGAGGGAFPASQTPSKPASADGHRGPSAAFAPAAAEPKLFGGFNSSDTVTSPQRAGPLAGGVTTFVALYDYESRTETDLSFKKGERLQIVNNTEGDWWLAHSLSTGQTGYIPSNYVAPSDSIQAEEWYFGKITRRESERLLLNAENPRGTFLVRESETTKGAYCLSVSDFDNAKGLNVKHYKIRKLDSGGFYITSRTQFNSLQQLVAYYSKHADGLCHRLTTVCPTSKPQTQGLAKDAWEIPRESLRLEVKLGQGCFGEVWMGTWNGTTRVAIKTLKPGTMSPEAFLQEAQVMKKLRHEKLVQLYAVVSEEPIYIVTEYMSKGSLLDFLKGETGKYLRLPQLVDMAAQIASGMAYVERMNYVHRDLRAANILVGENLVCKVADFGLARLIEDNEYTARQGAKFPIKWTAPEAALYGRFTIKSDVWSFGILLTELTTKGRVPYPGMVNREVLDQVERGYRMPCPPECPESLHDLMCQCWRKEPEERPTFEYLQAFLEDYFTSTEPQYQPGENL
# [18] = target: Proto-oncogene tyrosine-protein kinase Src (Homo sapiens) (UniProt P12931); settings: at 1 µM
# [19] = target: Tyrosine-protein kinase Srms (Homo sapiens) (UniProt Q9H3Y6); settings: at 0.1 µM
# [20] = target: Tyrosine-protein kinase Srms (Homo sapiens) (UniProt Q9H3Y6); settings: at 1 µM
# [21] = target: Tyrosine-protein kinase SYK (Homo sapiens) (UniProt P43405); settings: at 0.1 µM
# [22] = target: Tyrosine-protein kinase SYK (Homo sapiens) (UniProt P43405); settings: at 1 µM
# [23] = target: Tyrosine-protein kinase Tec (Homo sapiens) (UniProt P42680); settings: at 0.1 µM
# [24] = target: Tyrosine-protein kinase Tec (Homo sapiens) (UniProt P42680); settings: at 1 µM
# [25] = target: Angiopoietin-1 receptor (Homo sapiens) (UniProt Q02763); settings: at 0.1 µM
# [26] = target: Angiopoietin-1 receptor (Homo sapiens) (UniProt Q02763); settings: at 1 µM
# [27] = target: Non-receptor tyrosine-protein kinase TNK1 (Homo sapiens) (UniProt Q13470); settings: at 0.1 µM
# [28] = target: Non-receptor tyrosine-protein kinase TNK1 (Homo sapiens) (UniProt Q13470); settings: at 1 µM
# [29] = target: Activated CDC42 kinase 1 (Homo sapiens) (UniProt Q07912); settings: at 0.1 µM
# Activated CDC42 kinase 1 (Homo sapiens), sequence (Q07912 whole entry, looked up): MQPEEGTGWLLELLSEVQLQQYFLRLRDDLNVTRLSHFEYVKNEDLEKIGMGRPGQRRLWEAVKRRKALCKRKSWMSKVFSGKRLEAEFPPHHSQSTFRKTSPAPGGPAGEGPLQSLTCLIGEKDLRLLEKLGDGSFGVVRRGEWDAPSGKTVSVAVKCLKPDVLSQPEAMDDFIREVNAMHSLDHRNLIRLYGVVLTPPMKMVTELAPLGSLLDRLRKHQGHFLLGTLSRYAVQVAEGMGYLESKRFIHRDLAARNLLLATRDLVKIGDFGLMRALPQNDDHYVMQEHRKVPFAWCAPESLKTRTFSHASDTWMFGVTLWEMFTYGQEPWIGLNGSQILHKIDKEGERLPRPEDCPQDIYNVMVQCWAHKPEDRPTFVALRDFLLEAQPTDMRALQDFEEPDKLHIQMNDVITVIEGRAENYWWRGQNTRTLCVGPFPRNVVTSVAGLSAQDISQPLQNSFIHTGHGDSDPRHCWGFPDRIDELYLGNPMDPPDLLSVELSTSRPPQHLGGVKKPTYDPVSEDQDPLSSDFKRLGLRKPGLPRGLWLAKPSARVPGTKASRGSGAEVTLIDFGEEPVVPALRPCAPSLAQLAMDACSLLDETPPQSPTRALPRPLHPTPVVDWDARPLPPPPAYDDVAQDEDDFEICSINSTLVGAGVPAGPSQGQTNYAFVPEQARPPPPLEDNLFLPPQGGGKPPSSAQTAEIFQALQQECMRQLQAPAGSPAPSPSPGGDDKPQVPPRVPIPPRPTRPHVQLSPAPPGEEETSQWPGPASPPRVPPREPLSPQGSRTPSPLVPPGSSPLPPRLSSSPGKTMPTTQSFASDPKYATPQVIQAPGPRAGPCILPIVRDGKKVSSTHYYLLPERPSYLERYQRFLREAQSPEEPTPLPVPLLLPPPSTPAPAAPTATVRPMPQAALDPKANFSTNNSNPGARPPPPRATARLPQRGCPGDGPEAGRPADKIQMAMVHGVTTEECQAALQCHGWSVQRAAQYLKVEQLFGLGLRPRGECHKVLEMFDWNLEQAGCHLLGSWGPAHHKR
# [30] = target: Activated CDC42 kinase 1 (Homo sapiens) (UniProt Q07912); settings: at 1 µM
# [31] = target: High affinity nerve growth factor receptor (Homo sapiens) (UniProt P04629); settings: at 0.1 µM
# [32] = target: High affinity nerve growth factor receptor (Homo sapiens) (UniProt P04629); settings: at 1 µM
# [33] = target: BDNF/NT-3 growth factors receptor (Homo sapiens) (UniProt Q16620); settings: at 0.1 µM
# [34] = target: BDNF/NT-3 growth factors receptor (Homo sapiens) (UniProt Q16620); settings: at 1 µM
# [35] = target: NT-3 growth factor receptor (Homo sapiens) (UniProt Q16288); settings: at 0.1 µM
# NT-3 growth factor receptor (Homo sapiens), sequence (Q16288 32-839 limits assumed): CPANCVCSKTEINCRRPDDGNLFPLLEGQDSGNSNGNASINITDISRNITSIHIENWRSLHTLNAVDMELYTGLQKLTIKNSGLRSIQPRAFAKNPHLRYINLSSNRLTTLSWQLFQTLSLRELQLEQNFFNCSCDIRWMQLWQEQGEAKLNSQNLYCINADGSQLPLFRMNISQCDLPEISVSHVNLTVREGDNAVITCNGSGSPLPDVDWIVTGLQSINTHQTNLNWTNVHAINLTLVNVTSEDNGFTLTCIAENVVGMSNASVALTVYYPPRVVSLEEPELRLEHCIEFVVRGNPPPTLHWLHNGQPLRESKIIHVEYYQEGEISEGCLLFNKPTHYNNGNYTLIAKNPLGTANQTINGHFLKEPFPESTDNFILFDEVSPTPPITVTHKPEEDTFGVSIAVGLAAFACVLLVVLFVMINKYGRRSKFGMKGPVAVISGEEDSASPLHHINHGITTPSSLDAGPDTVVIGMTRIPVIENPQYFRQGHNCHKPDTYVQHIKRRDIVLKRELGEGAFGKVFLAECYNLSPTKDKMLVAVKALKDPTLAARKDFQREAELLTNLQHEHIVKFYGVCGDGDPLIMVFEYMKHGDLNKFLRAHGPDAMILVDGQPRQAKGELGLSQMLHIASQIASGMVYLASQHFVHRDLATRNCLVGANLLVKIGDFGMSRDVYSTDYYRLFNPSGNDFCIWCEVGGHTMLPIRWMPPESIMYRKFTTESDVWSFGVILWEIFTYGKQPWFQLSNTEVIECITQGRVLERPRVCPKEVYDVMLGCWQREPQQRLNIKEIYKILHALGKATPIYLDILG
# [36] = target: NT-3 growth factor receptor (Homo sapiens) (UniProt Q16288); settings: at 1 µM
# [37] = target: Tyrosine-protein kinase TXK (Homo sapiens) (UniProt P42681); settings: at 0.1 µM
# [38] = target: Tyrosine-protein kinase TXK (Homo sapiens) (UniProt P42681); settings: at 1 µM
# [39] = target: Non-receptor tyrosine-protein kinase TYK2 (Homo sapiens) (UniProt P29597); settings: at 0.1 µM;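 note: each value is a mean of the inhibition readings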
# [40] = target: Dual specificity protein kinase TTK (Homo sapiens) (UniProt P33981); settings: at 1 µM;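 note: reported figures are mean TTK inhibition at 1 µM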
# [41] = target: Aurora kinase A (Homo sapiens) (UniProt O14965); settings: at 0.1 µM
# Aurora kinase A (Homo sapiens), sequence (O14965 whole entry): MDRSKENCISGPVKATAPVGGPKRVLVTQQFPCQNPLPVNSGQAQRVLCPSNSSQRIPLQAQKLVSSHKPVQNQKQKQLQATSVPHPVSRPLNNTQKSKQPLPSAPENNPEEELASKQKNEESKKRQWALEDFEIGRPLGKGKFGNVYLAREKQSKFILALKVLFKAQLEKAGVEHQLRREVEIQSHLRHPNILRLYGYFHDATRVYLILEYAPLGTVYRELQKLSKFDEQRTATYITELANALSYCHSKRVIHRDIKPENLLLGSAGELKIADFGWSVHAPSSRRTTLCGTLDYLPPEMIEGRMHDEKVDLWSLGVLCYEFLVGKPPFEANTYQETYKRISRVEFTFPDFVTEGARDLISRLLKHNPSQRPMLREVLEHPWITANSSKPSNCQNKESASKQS
# [42] = target: Aurora kinase A (Homo sapiens) (UniProt O14965); settings: at 1 µM
# [43] = target: Aurora kinase B (Homo sapiens) (UniProt Q96GD4); settings: at 0.1 µM
# [44] = target: Aurora kinase B (Homo sapiens) (UniProt Q96GD4); settings: at 1 µM
# [45] = target: Aurora kinase C (Homo sapiens) (UniProt Q9UQB9); settings: at 0.1 µM
# [46] = target: Aurora kinase C (Homo sapiens) (UniProt Q9UQB9); settings: at 1 µM
# [47] = target: Serine/threonine-protein kinase 10 (Homo sapiens) (UniProt O94804); settings: at 0.1 µM
# Serine/threonine-protein kinase 10 (Homo sapiens), sequence (O94804 whole entry, looked up): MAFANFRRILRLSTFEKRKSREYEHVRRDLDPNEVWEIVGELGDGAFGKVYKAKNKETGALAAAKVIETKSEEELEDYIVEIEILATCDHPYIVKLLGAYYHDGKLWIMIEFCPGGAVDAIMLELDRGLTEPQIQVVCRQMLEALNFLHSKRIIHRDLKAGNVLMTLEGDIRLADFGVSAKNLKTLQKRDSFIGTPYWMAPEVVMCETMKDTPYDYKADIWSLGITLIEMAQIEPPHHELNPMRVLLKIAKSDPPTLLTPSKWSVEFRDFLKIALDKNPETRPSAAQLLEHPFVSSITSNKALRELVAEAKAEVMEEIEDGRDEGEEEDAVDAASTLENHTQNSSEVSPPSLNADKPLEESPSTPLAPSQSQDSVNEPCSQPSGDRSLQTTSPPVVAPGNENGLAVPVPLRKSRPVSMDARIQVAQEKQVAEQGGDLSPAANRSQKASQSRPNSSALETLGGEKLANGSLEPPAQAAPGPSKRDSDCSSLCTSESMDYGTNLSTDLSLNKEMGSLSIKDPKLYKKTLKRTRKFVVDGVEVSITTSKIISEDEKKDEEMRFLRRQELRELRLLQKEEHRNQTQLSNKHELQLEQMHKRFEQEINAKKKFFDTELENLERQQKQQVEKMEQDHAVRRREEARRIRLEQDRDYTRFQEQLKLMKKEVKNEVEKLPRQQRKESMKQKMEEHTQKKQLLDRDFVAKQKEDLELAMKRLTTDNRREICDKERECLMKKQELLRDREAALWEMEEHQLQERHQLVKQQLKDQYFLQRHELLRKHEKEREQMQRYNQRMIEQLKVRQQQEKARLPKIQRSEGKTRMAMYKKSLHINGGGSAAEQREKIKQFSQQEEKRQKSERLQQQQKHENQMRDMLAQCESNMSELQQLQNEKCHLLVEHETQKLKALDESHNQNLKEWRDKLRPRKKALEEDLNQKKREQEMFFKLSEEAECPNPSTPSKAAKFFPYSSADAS
# [48] = target: Serine/threonine-protein kinase 10 (Homo sapiens) (UniProt O94804); settings: at 1 µM
# [49] = target: Mitogen-activated protein kinase kinase kinase kinase 2 (Homo sapiens) (UniProt Q12851); settings: at 0.1 µM
# [50] = target: Mitogen-activated protein kinase kinase kinase kinase 2 (Homo sapiens) (UniProt Q12851); settings: at 1 µM
# [51] = target: Mitogen-activated protein kinase kinase kinase kinase 4 (Homo sapiens) (UniProt O95819); settings: at 0.1 µM
# [52] = target: Mitogen-activated protein kinase kinase kinase kinase 4 (Homo sapiens) (UniProt O95819); settings: at 1 µM
# [53] = target: Dual specificity mitogen-activated protein kinase kinase 1 (Homo sapiens) (UniProt Q02750); settings: at 0.1 µM
# [54] = target: Dual specificity mitogen-activated protein kinase kinase 1 (Homo sapiens) (UniProt Q02750); settings: at 1 µM
# [55] = target: Misshapen-like kinase 1 (Homo sapiens) (UniProt Q8N4C8); settings: at 0.1 µM
# [56] = target: Misshapen-like kinase 1 (Homo sapiens) (UniProt Q8N4C8); settings: at 1 µM
compound,measurement,setting,value
CNC(=O)Oc1cc(C)c(/C=C/c2cncc(C(=O)NC)c2)c(C)c1,inhibition,[1],8.91%
same,inhibition,[2],49.7%
same,inhibition,[3],2.61%
same,inhibition,[4],13.1%
same,inhibition,[5],10.7%
same,inhibition,[6],6.54%
same,inhibition,[7],-1.48%
same,inhibition,[8],2.54%
same,inhibition,[9],2.06%
same,inhibition,[10],3.32%
same,inhibition,[11],2.2%
same,inhibition,[12],2.71%
same,inhibition,[13],-0.85%
same,inhibition,[14],4.22%
same,inhibition,[15],9.53%
same,inhibition,[16],13.7%
same,inhibition,[17],5.94%
same,inhibition,[18],49.2%
same,inhibition,[19],4.13%
same,inhibition,[20],19.3%
same,inhibition,[21],-1.41%
same,inhibition,[22],-0.86%
same,inhibition,[23],8.66%
same,inhibition,[24],39.1%
same,inhibition,[25],-0.08%
same,inhibition,[26],3.57%
same,inhibition,[27],1.27%
same,inhibition,[28],14.6%
same,inhibition,[29],0.99%
same,inhibition,[30],6.77%
same,inhibition,[31],1.04%
same,inhibition,[32],-0.56%
same,inhibition,[33],1.03%
same,inhibition,[34],0.99%
same,inhibition,[35],-0.56%
same,inhibition,[36],2.73%
same,inhibition,[37],13.4%
same,inhibition,[38],34.7%
same,inhibition,[39],-4.14%
same,inhibition,[40],8.09%
same,inhibition,[41],2.77%
same,inhibition,[42],4.58%
same,inhibition,[43],0.2%
same,inhibition,[44],1.25%
same,inhibition,[45],0.65%
same,inhibition,[46],9.48%
same,inhibition,[47],5.93%
same,inhibition,[48],16.9%
same,inhibition,[49],0.92%
same,inhibition,[50],5.49%
same,inhibition,[51],3.12%
same,inhibition,[52],8.96%
same,inhibition,[53],2.97%
same,inhibition,[54],4.15%
same,inhibition,[55],3.2%
same,inhibition,[56],7.01%
